# Source: ChEMBL document CHEMBL4513216, “Probing the Open Global Health Chemical Diversity Library for Multistage-Active Starting Points for Next-Generation Antimalarials” (ACS Infect Dis, 2020)
# In all, about 69,000 compounds went through this assay and about 8,600 (12%) showed an effect of 50% or more. What follows is part of a selection rich in strong results, with near analogues and random picks from the rest.
# System: Plasmodium berghei
# Assay: Screen against P. berghei liver stage (PbLuc), transformed with Luciferase, at 10uM
# Assay type: functional, HepG2
# Settings: tested at 10 uM
row,SMILES,INHIBITION [%]
1,Cn1ncc2c(NC3CN4CCC3CC4)nc(-c3ccncc3)nc21 (stereo not given),53.2
2,CC(C)c1noc(CN2CCN(C(=O)OC(C)(C)C)C(C)C2)n1 (stereo not given),33.6
3,O=C1C(NS(=O)(=O)c2ccc(F)cc2F)CCN1Cc1ccccc1 (stereo not given),2.97
4,COC(=O)N1CCN(Cc2csc(-c3ncccn3)n2)CC1,-42.5
5,CN1CC2(CCN(Cc3cccnc3)CC2)c2cccc(F)c21,-16.9
6,COC(=O)CC(NC(=O)c1cccc(N2CCCC2=O)c1)C(=O)OC (stereo not given),2.55
7,CN(C)Cc1nc2c(o1)CN(S(=O)(=O)c1cccs1)C2,34
8,Cc1cnn(CC2CCCCN2Cc2nc(N)c3ccccc3n2)c1 (stereo not given),58.2
9,O=C(NCCCn1nc2ccccn2c1=O)NCCC1CCC1,37.9
10,CCC(C)N(CCOC)Cc1nc2c(cnn2C)c(=O)[nH]1 (stereo not given),14.22
11,O=C(N1CCCCC1)N1CCN(c2ccc(Cl)nn2)C(=O)C1,30
12,O=C(NCc1ccco1)[C@H]1C[C@H]2OCC[C@H]2N(C(=O)c2ccncc2)C1,-15.5
13,COc1cccc(CNC(=O)C(C)n2ccnc2C(C)C)c1OC (stereo not given),62.1
14,Cc1cnc(C(=O)N2CCCC(n3nc(C)nc3C)C2)cn1 (stereo not given),7.12
15,Cc1cc(C)c(CNC(=O)NCC2CCCOC2)c(=O)[nH]1 (stereo not given),27.5
16,Cc1cc(C)n(CCN2CCOC(CNc3cccnn3)C2)n1 (stereo not given),-39.7
17,CCOc1c(Br)cc(C2c3c(n[nH]c3C)N=C3COC(=O)C32)cc1OC (stereo not given),72.4
18,Cc1ccccc1CN(C)CC(O)COCc1ccccc1Cl (stereo not given),60
19,CC(C)COc1cccc(-c2nc3c([nH]2)CCNC3)c1,41.5
20,COC(=O)[C@H](C)NC(=O)CSCc1nc2sc(C(C)C)cc2c(=O)[nH]1,28.7
21,Cc1nn(CC(=O)NCCc2ccncc2)c(=O)n1Cc1ccccc1,-45
22,Cc1ncsc1C(=O)NCC1CCC2(CCNCC2)CO1 (stereo not given),-10.9
23,Cc1cccc(C(=O)N(C)Cc2cc(Br)cs2)n1,37.1
24,c1cncc(C[C@@H]2CC[C@H](CN3CCCOCC3)O2)c1,-13.1
25,COc1ncc(CN2C[C@@H]3CC[C@@](O)(c4ccc(C)cn4)[C@@H]3C2)cn1,41.2
26,Cc1c(C)n(Cc2ccccn2)c2nc3c(c(N)c12)CCCCCC3,49.7
27,CN(C(=O)OC(C)(C)C)C1CCN(C(=O)c2ccc(Cl)o2)C1 (stereo not given),-12.3
28,COc1c[nH]c(C(=O)Nc2nc(C(C)(C)C)cs2)cc1=O,29.4

row,SMILES,INHIBITION [%]
1,Cc1cc(C2CCCN(S(=O)(=O)c3cn(C)cn3)C2)ccn1 (stereo not given),12.8
2,Cc1ccsc1C(=O)N1CCC(Nc2cccnc2)CC1,-36.6
3,CC(C)c1noc(OCc2cccc(S(=O)(=O)N(C)C)c2)n1,37.8
4,Cc1nc(CN2CCCN(C(=O)c3c(C)oc(C)c3C)CC2)cs1,-4.16
5,CC(C)c1noc(C(C)N2CCN(Cc3nnc(C4CC4)o3)CC2)n1 (stereo not given),0.914
6,Cn1cc(CN2CCCCC2c2ccc(-c3cccc(F)c3)nc2)cn1 (stereo not given),62.9
7,Cc1noc(C)c1CN1CCN(CC2CC2)c2ncccc2C1,47.2
8,CC(c1cccnc1)N(C)Cc1cc2cc3c(cc2[nH]c1=O)OCO3 (stereo not given),27.6
9,Cc1cnn(CC2CCCN2Cc2nc(C)c3ccccc3n2)c1 (stereo not given),53
10,CCOc1ccc(CN(CCOC)c2nc(C)nc3oc(C)nc23)cc1,83.2
11,CCn1ccnc1-c1nccn1-c1ccccc1CN1CCOCC1,58.3
12,Cc1nc(CN2CCc3ccc(S(N)(=O)=O)cc32)oc1C,-24
13,Cc1cnc(C(=O)N2C[C@H]3CN(Cc4cccc(F)c4)C(=O)[C@H]3C2)cn1,-9.71
14,O=C(COc1cccc2c1CCC2=O)NCCc1cccs1,63.7
15,CN(C)CC(=O)N1CCN(CC(O)c2ccc(F)cc2)CC1 (stereo not given),-11.4
16,Cc1ccc(-c2nc(CNCCn3cccn3)cs2)o1,10.8
17,CSCC(CCO)Nc1cccc(C(F)(F)F)n1 (stereo not given),22.8
18,CC1CCCN1Cc1ccccc1-c1nc(C(C)(C)C)cc(=O)[nH]1 (stereo not given),9
19,CCC(=O)Nc1cc(Br)cn(C)c1=O,8.92
20,CSCC(=O)N1CCOC(c2nc(C)n[nH]2)C1 (stereo not given),36.8
21,COc1ccc(C(=O)N2C[C@@H](NC(=O)N(C)C)[C@H](C(C)C)C2)c(OC)n1,54.6
22,O=C(NCc1ccco1)[C@@H]1CCO[C@@H]2CCN(c3ccncn3)C[C@H]21,10
23,CC(C)(C)c1nnc(CN2CCCC2Cn2cncn2)o1 (stereo not given),32.707
24,Cc1cc(C2CCN(S(=O)(=O)c3cn(C)cn3)CC2)ccn1,17.1
25,Cc1[nH]c(=O)[nH]c(=O)c1CN1CCCC(CCc2ccccc2F)C1 (stereo not given),19.7
26,CC1CCN(C(CNC(=O)Cn2cccn2)c2cccs2)CC1 (stereo not given),32.3
27,CCS(=O)(=O)N1CCCN(CCCOC)CC1,63
